The full list was thinned out, with hits kept by preference.
CHX counter = counter-screen hit for Shiga toxin inhibitors, cycloheximide; cell reporter, cycloheximide protein synthesis inhibition counterscreen; max response, %; 300,000 compounds, 12% hits; AID 2314; in the data active = max response mostly above about 13%, no sharp cut-off; inactive = mostly below about 14%; note: read at 38.3 µM for the half of the compounds with a filed dose; 0% is about no effect
TbPYK inhibitor = blocks Trypanosoma brucei pyruvate kinase | Q57TT1 | TbPYK enzyme, Kinase-Glo Plus ATP luminescence, 45 min | Potency, µM (top dose mostly 76.8 µM), for the others: top-dose activity, negative = inhibition, most hits filed as inhibitors | 410,000 compounds, 0.12% hits; note: potency is the fitted concentration of half-maximal effect; % is set by controls: 0 for no effect and ±100 for the full control effect; nearly all actives have a fitted effect of over 50% in size
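Quantitative HTS: titrated library compounds versus trypanosomal pyruvate kinase in TEA buffer (pH 7.2) containing KCl, MgCl2, BSA and Tween-20. Reactions were initiated with ADP, 130 uM final. Kinase-Glo Plus luminescence was read after 45 min at RT.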
Shiga inhibitor = inhibitors of Shiga toxin in Vero cells | Vero cells, Shiga toxin protein synthesis inhibition reporter | 290,000 compounds, 9.2% hits | AID 2315 | inhibition, % at 38.7 µM; in the data active = inhibition mostly above about 28%, no sharp cut-off; inactive = mostly below about 43%; note: 0% is about no effect
LmPK inhibitor = LmPK (Leishmania mexicana) enzyme inhibition | purified LmPK, Kinase-Glo ATP luminescence, 1 h | Potency, µM (series often up to 57.5 µM), for inactives: top-dose activity change, negative = inhibition, hits mostly inhibitors | AID 1721 | 290,000 compounds, 0.37% hits; note: potency is the fitted concentration of half-maximal effect; % is set by controls: 0 for no effect and ±100 for the full control effect
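ATP generated from ADP (0.1 mM) and PEP (0.5 mM) by 0.1 nM LmPK over 1 h at room temperature (pH 7.2 imidazole buffer) was detected by coupled luciferase luminescence. Values were normalized to uninhibited and no-enzyme wells.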
Giardia FBPA inh = blocks Giardia fructose-bisphosphate aldolase activity; 290,000 compounds, 0.71% hits; Potency, µM (highest dose often 59.6 µM), inactives show top-dose activity, negative = inhibition, hits mostly inhibitors; purified Giardia FBPA; note: potency is the fitted concentration of half-maximal effect; % is set by controls: 0 for no effect and ±100 for the full control effect; nearly all actives have a fitted effect of over 55% in size
Target sequence (A8B2U2 whole entry, looked up): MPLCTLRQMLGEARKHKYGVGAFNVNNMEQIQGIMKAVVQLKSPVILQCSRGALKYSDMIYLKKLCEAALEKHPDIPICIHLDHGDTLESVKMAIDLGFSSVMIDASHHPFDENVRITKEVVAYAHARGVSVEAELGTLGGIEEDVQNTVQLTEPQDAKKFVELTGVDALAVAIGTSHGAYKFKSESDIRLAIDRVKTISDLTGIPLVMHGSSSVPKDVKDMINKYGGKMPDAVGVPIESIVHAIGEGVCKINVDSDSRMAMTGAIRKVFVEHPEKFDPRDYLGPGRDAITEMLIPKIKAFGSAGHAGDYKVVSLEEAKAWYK
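40 nM FBPA preincubated 10 min at RT with compound (up to 57.5 uM final), then substrate plus GAPDH/TPI/NAD/arsenate coupling and diaphorase/resazurin added. Fluorescence read after 20 min at RT, 525/598 nm.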
Sm TGR block = S. mansoni TGR enzyme inhibition; 360,000 compounds, 3% hits; purified TGR, DTNB reduction, TNB absorbance 405 nm; Potency, µM (titrated, usually from 114 µM), for the others: at the highest dose activity change, negative = inhibition, usual class: inhibitors; note: potency is the fitted concentration of half-maximal effect; % is set by controls: 0 for no effect and ±100 for the full control effect; nearly all actives have a fitted effect of over 60% in size
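Kinetic colorimetric format: TGR-catalysed, NADPH-driven DTNB reduction monitored via TNB absorbance. Enzyme dispensed at 20 nM; compound exposure 15 min at room temperature before reaction start.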
* = called active by the depositor; ? = inconclusive; . = no result shown; + = active, no number; [ ] = dose if it differs, or a comment. Unless noted, calls come from the whole dose curve; as a rule, active = well fitted curve in the direction sought with a large enough effect; inconclusive = small, poorly fitted or top-dose-only effect, or another doubt; inactive = no such curve, though single readings can be large; an effect the other way counts as inactive or inconclusive.

SMILES	CHX counter	TbPYK inhibitor	Shiga inhibitor	LmPK inhibitor	Giardia FBPA inh	Sm TGR block
Cc1cc(/C=N/NC(=O)c2cccc([N+](=O)[O-])c2)c(C)n1-c1ccccc1	34*	3%	25	1%	-8%	-9%
O=C(CSc1n[nH]c(-c2ccc(F)cc2)n1)N1CCN(c2ccc(F)cc2)CC1	.	-8%	.	.	.	6%
CCN(CC)S(=O)(=O)c1ccc(N2CCc3ccccc3C2)nc1	37*	-1%	26	11%	-1%	-2%
Cc1nn(-c2ccccc2)c(-n2cccc2)c1C(=O)NCCc1ccc(Cl)cc1	.	-6%	.	.	.	0%
COC(=O)c1ccc(SCc2cnc(Cl)s2)cc1	30*	0%	130*	4%	3%	5%
COc1ccc(COC(=O)N/N=C2/C[C@@H](O)[C@@H](O)[C@@H]3[C@@H]4C(=O)N(C(C)(C)C)C(=O)[C@H]4CC[C@@H]23)cc1	.	.	.	.	4%[12.9 µM]	.
C[C@H](NC(=O)N1CCc2nc(-c3ccccc3)c3c(c2C1)CO[C@@H](C)C3)c1ccccc1	.	.	.	-4%[11.5 µM]	5%[12.9 µM]	.
CC(C)NC(=O)C1CCCN(S(=O)(=O)c2ccc3c(ccn3C)c2)C1 (stereo not drawn)	.	-1%	.	.	.	-15%
COc1ccccc1CNc1ncnc2c1c(-c1ccccc1)cn2-c1ccc(Br)cc1	.	1%	.	.	.	5%
CC(C)c1ccc(/C=C/c2ccc(=O)n(C)n2)cc1	27*	0%	93*	-17%	-4%	11%
CC(C)S(=O)(=O)c1oc(-c2ccc(F)cc2)nc1S(=O)(=O)c1ccccc1	.	-6%	.	.	.	0.89µM*
Cn1c(=O)c2c(nc(SCC(=O)O)n2Cc2cc3c(cc2Cl)OCO3)n(C)c1=O	7	25µM*	-21	-8%	-16%	-11%
CCOC(=O)C1CCN(C(=O)C2CCN(c3nnc(-n4cccc4)s3)CC2)CC1	13	0%	-4	7%	8%	-7%
c1ccc(CNc2ncncc2-c2ccoc2)cc1	.	.	.	.	-8%	.
COC[C@H]1O[C@@H](c2c(OC)cc(OC)cc2OC)[C@H](OC)[C@@H](OC)[C@@H]1OC	.	.	.	.	0%	.
CCOC(=O)c1cnn2c(C(F)(F)F)cc(-c3ccc(Br)cc3)nc12	.	-7%	.	.	.	40µM*
COc1cccc(CCNC(=O)C2CCC(=O)N(Cc3cccc(OC)c3)C2)c1 (stereo not drawn)	5	-9%	14	-2%	4%	4%
COc1ccc2[nH]c3nc(SC(C)C)nnc3c2c1	68*	-13%	105*	-2%	-6%	4%
O=C(NN=C1CCC(=NNC(=O)c2ccccn2)CC1)c1ccccn1	55*	-2%	51*	-7%	-23%	-1%
Cc1ccc(-c2cnc(-c3ccccc3C(=O)O)o2)cc1	29*	-4%	61*	2%	7%	10%
Cc1cc(C)cc(NC(=O)c2cccc(NC(=O)c3ccco3)c2)c1	.	3%	.	.	.	.
O=c1[nH]c2ccccc2nc1/C=C/c1ccc(Cl)cc1	37*	-24%	69*	-2%	5%	2%
O=C(N/N=C\C=C\c1ccc([N+](=O)[O-])o1)c1cccs1	33*	1%	100*	1%	-18%	10µM*
CCN1Cc2c(/C=C/c3ccccc3)nc3ccc(OC)cc3c2N(c2cccc(Cl)c2)C1	0	4%	-4	-1%	0%	40µM*
Cc1noc(C)c1-c1ccc2ncnc(NCc3ccc(C(F)(F)F)cc3)c2c1	-1	.	15	.	-3%	.
SMILES	CHX counter	TbPYK inhibitor	Shiga inhibitor	LmPK inhibitor	Giardia FBPA inh	Sm TGR block
Oc1ccc(Oc2ccc(Oc3ccc(O)cc3)cc2)cc1	17*	-9%	.	3%	7%	-1%
Cc1ccc(S(=O)(=O)N[C@H](C(=O)OCC(=O)NC(=O)Nc2ccc3c(c2)OCCO3)C(C)C)cc1	19*	-12%	14	-3%	-12%	-3%
CC1=CCC(/C=N\Nc2nnc3c(n2)[nH]c2ccccc23)CC1 (stereo not drawn)	76*	.	55*	-10%	6%	1%
Cc1cc(C)n(CC(O)COc2ccc3ccccc3c2)n1 (stereo not drawn)	26*	6%	46*	0%	-3%	-2%
N#Cc1nc(-c2cccs2)oc1N1CCN(Cc2ccccc2)CC1	16*	2%	22	-13%	3%	-20%
CC1=C(C(=O)Nc2cc(Cl)ccc2C)C2(CCCCC2)OC1=O	.	4%	.	.	.	-15%
NCC(=O)Nc1ccc(Br)cc1	-2	4%	-15	-1%[11.5 µM]	0%	-7%
O=C(Nc1cccc([N+](=O)[O-])c1)c1cnccn1	2	-15%	-38	-4%	-3%	-14%
CCN(CC)C(=O)CCSc1nnc(-c2ccncc2)o1	-3	-13%	-7	-4%	1%	6%
O=C(NCc1ccco1)c1ccc(COc2ccc(Cl)cc2)cc1	11	-17%	33	2%	-4%	4%
O=C(/C=C/c1ccccc1F)c1cccc([N+](=O)[O-])c1	21	-2%	+	-5%	-4%	?
COCC1CCN(C(=O)c2ccc3nc(Cc4cccc(Cl)c4)oc3c2)CC1	.	-5%	.	.	.	.
CN(C)C(CNC(=O)c1ccc2c(=O)n(-c3ccccc3F)c(=S)[nH]c2c1)Cc1ccccc1 (stereo not drawn)	-2	3%	14	6%	0%	?
Cc1cc(C)c2nc(N3CCCC(C(=O)NCCN4CCOCC4)C3)sc2c1 (stereo not drawn)	36*	-6%	46*	-1%	1%	3%
O=C(NC(Cc1c[nH]c2ccccc12)C(=O)N/N=C/c1cccnc1)c1cccs1 (stereo not drawn)	9	1%	-7	3%	-5%	15%
COc1cccc(N(C(=O)CCl)C(C(=O)NCCc2ccccc2)c2cccs2)c1 (stereo not drawn)	-2	5%	-15	-1%	2%	10µM*
Cc1ccc(/C=C/C(=O)NC(=S)Nc2ccccc2C(=O)NC2CCCCC2)cc1	-1	2%	-6	0%	3%	10%
Cc1csc(NC(=O)c2cnc3ccccc3n2)n1	8.4*	4%	22	1%	-18%	10%
Cc1ccc(-c2noc(-c3cccs3)n2)cc1	70*	-4%	67*	?	13%	0%
Cc1ccc(N2CC(NC(=O)c3ccco3)CC2=O)cc1 (stereo not drawn)	.	-2%	.	.	.	14%
N#Cc1c(SCC(N)=O)nsc1SCc1ccc(Cl)cc1	5	4%	-8	0%	-2%	0%
CCCCSCCCNC(=O)CN1C(=O)COc2ccc(S(=O)(=O)N3CCCC3)cc21	.	2%	.	.	.	4%
COc1cccc(/C=C/c2nc(C#N)c(N3CCN(C)CC3)o2)c1	.	-3%	.	.	.	33%
O=S(=O)(NCC(c1ccco1)S(=O)(=O)c1cccs1)c1ccc(Cl)cc1 (stereo not drawn)	.	-1%	.	.	.	0.1µM*
c1ccc(SCCN2CCc3ccccc3C2)cc1	27*	6%	16	-6%	0%	-5%
Cc1ccc(S(=O)(=O)c2nc(-c3ccco3)oc2NCC2CCCO2)cc1 (stereo not drawn)	6	-19%	16	0%	-29%	8.9µM*
Cc1ccc(Cl)cc1NC(=O)C(C)n1nc(-c2ccccc2)ccc1=O (stereo not drawn)	.	0%	.	.	.	-5%
Cc1cc(C(=O)Nc2cccc(S(=O)(=O)N3CCCCC3)c2)c2ccccc2n1	8	-2%	-3	-5%	-8%	3%

Screening data deposited in PubChem by National Center for Advancing Translational Sciences (NCATS).
